This note sets out measurements from PubChem BioAssay AID651548 (Broad Institute, 2012).

Several values for one entry are separate records, joined by “and”; a condition that tells them apart may be missing. Equal entries are not always repeated. The campaign covered roughly 57,000 compounds. About 200 (0.35%) were called active. What follows is part of a selection rich in actives, with near analogues and random picks from the rest. A number with no mark means an inactive call.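 The calls were made as follows: active = mean inhibition of replicates at least 50% and every single replicate also reaching 50%; inconclusive = mean inhibition at least 50% but some replicate falls below 50%; inactive = mean inhibition under 50%.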

Histone-lysine N-methyltransferase EZH2 (Homo sapiens), sequence (Q15910 whole entry, looked up): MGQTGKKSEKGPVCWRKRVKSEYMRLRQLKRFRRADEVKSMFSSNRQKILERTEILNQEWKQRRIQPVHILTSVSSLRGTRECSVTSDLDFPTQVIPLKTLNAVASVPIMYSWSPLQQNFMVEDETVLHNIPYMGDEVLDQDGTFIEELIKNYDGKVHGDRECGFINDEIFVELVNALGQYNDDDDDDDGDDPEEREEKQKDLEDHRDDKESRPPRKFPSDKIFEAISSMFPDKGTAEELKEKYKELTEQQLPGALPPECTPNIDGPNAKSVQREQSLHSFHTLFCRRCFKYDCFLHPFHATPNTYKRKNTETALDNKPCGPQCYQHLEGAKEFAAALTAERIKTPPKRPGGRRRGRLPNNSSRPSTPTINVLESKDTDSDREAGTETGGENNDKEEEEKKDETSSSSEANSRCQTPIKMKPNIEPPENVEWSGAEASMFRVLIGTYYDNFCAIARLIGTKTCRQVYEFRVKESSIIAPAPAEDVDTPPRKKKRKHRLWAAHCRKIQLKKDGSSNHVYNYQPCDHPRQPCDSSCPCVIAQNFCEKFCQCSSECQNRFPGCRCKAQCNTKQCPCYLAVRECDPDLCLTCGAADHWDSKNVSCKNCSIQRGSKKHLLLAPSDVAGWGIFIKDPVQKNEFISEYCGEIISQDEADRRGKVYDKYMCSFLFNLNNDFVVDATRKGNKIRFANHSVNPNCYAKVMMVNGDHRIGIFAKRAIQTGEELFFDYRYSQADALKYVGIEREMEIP

The experiment has as its target Histone-lysine N-methyltransferase EZH2 (Homo sapiens) (UniProt Q15910). The experiment can be described thus: EZH2/PRC2 methyltransferase inhibitors, primary screen, biochemical, DELFIA time-resolved fluorescence, single point (AID 651548).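 Also: dimethyl H3K27 on biotinylated H3 21-44 peptide detected by antibody; plate controls were median neutral control wells for no effect and median positive control wells for full effect.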 Conditions: PRC2 H3K27 methylation, DELFIA TRF, 1 h; at 12.5 µM; active compounds read high.
The inhibition is the relative decrease from the control value, in per cent. On to `CO[C@@H]1CN(C)C(=O)c2cc(NC(C)=O)ccc2OC[C@@H](C)N(C(=O)NC2CCCCC2)C[C@H]1C`, for which the inhibition is 3.91%.
Turning to `O=C(C[C@@H]1C[C@@H]2c3cc(NC(=O)Nc4ccc(F)cc4)ccc3O[C@@H]2[C@H](CO)O1)NCC(F)(F)F`, the inhibition was -13.1%.
Then `CCCNC(=O)N1C[C@@H](C)[C@@H](OC)CN(C)C(=O)c2ccc(NC(=O)CCC)cc2OC[C@H]1C`, with -3.61%.
For `C[C@H](O)C#Cc1ccc2c(c1)O[C@H](CN(C)C(=O)C1CC1)[C@@H](C)CN([C@H](C)CO)S2(=O)=O`, the inhibition is 7.79%.
With `CCCNC(=O)Nc1ccc2c(c1)C(=O)N(C)C[C@@H](OC)[C@H](C)CN(C(=O)C1CCCCC1)[C@H](C)CO2` the figure was 4.24%; with `C[C@@H]1CN([C@@H](C)CO)C(=O)c2cc(C3=CCCC3)cnc2O[C@H]1CN(C)C(=O)c1ccccn1`, -1.13%.
As for `O=C(C[C@H]1C[C@H]2c3cc(NC(=O)C4CCC4)ccc3O[C@H]2[C@@H](CO)O1)NCc1ccc(Cl)cc1`, the inhibition is -2.37%.
Regarding `COCC#Cc1cnc2c(c1)C(=O)N([C@H](C)CO)C[C@H](C)[C@H](CN(C)C(=O)Nc1cc(F)ccc1F)O2`, the inhibition was 0.676%.
With `C[C@H]1CN([C@@H](C)CO)S(=O)(=O)c2ccc(C#CC3CCCC3)cc2O[C@@H]1CN(C)C(=O)c1cccc(F)c1` the figure was 14.8%; with `C/C=C/c1ccc2c(c1)O[C@H](CN(C)C(=O)C1CCCCC1)[C@@H](C)CN([C@@H](C)CO)S2(=O)=O`, 13.7%; with `COc1cccc(NC(=O)Nc2ccc3c(c2)OC[C@@H](C)NC[C@@H](C)[C@H](OC)CN(C)C3=O)c1`, -3.01%.
Turning to `CCC(=O)Nc1ccc2c(c1)C(=O)N(C)C[C@H](OC)[C@@H](C)CN(C(=O)c1cnccn1)[C@@H](C)CO2`, the inhibition is 11.1%.
With `O=C(C[C@@H]1C=C[C@H](NC(=O)Nc2ccc(C(F)(F)F)cc2)[C@H](CO)O1)NCc1cccc(F)c1` the figure was -12.8%.
As for `C[C@@H]1CCCCO[C@H](CN(C)C)[C@H](C)CN([C@@H](C)CO)C(=O)c2cc(NS(=O)(=O)c3ccccc3)ccc2O1`, the inhibition is -7.21%.
Then `CCC(=O)N1C[C@@H](C)[C@H](OC)CN(C)C(=O)c2ccc(NC(=O)NC(C)C)cc2OC[C@H]1C`, with 5.57%; and `CC(C)NC(=O)N(C)C[C@H]1Oc2ncc(-c3ccccc3F)cc2C(=O)N([C@@H](C)CO)C[C@@H]1C`, with -0.301%; and `Cc1ccccc1S(=O)(=O)NCC[C@@H]1CC[C@H](NC(=O)C2CC2)[C@@H](CO)O1`, with -14.1%.
Then `O=C(C[C@@H]1C[C@@H]2c3cc(NS(=O)(=O)c4ccc(F)cc4)ccc3O[C@@H]2[C@H](CO)O1)NCc1cc(F)ccc1F`, with 17%; and `C[C@@H]1CN([C@H](C)CO)S(=O)(=O)c2ccc(C#CC3CCCCC3)cc2O[C@H]1CN(C)C(=O)Cc1ccncc1`, with -42.6% and -20.9%.
Then `O=C(O)CCCc1ccccc1`, with -7.51%; and `C[C@H](CO)N1C[C@H](C)[C@@H](CN(C)C(=O)c2ccccc2)OCCCC[C@H](C)Oc2ccc(NC(=O)c3ccccc3)cc2C1=O`, with -18.6%; and `C[C@@H]1CCCCO[C@@H](CN(C)Cc2ccncc2)[C@H](C)CN([C@H](C)CO)C(=O)c2cc(NC(=O)CCC(F)(F)F)ccc2O1`, with 0.938%.
Turning to `C[C@@H]1CN([C@H](C)CO)C(=O)c2cccc(NC(=O)CCCCCC(=O)Nc3ccccc3N)c2O[C@H]1CN(C)Cc1ccc(Oc2ccccc2)cc1`, the inhibition was -2.58%.
Then `C[C@@H]1CN([C@H](C)CO)S(=O)(=O)c2ccc(C#CCN(C)C)cc2O[C@@H]1CN(C)C(=O)C1CCCCC1`, with 1.46%; and `O=C(C[C@H]1CC[C@H](NC(=O)c2ccncc2)[C@H](CO)O1)Nc1ccccc1`, with 16.3%.
Take `CC(C)(C)S(=O)N1Cc2cc(C(=O)O)nc(-c3cccc(-c4cc5ccccc5o4)c3)c2[C@@H]1CCO` (some centres not stated): the inhibition is 9.63%.
Regarding `COc1ccccc1NC(=O)N[C@H]1CC[C@H](CCNS(=O)(=O)c2ccc(Cl)cc2)O[C@H]1CO`, the inhibition is 47.2%.
`O=C(C[C@H]1C=C[C@H](NC(=O)c2cnccn2)[C@@H](CO)O1)NCc1ccccc1F`: the inhibition was 4.44%.
Then `OC[C@H]1O[C@@H](OCc2ccccc2)[C@H](O[C@@H]2OC[C@](O)(CO)[C@H]2O)[C@@H](O)[C@@H]1O`, with 10.5%; and `CO[C@@H]1CN(C)C(=O)c2ccc(NC(=O)C3CC3)cc2OC[C@@H](C)N(Cc2ccncc2)C[C@@H]1C`, with 8.95%; and `O=C(NCC[C@H]1CC[C@@H](NC(=O)c2ccncc2)[C@@H](CO)O1)Nc1ccc(Cl)cc1`, with 1.17%.
Then `CC(C)NC(=O)N[C@@H]1CC[C@H](CC(=O)NCCN2CCCC2)O[C@@H]1CO`, with -11.4%.
With `O=C(C[C@H]1C[C@@H]2c3cc(NC(=O)C4CCC4)ccc3O[C@@H]2[C@@H](CO)O1)NCCN1CCCCC1` the figure was 1.25%; with `CO[C@H]1CN(C)C(=O)c2ccc(NC(=O)c3cnccn3)cc2OC[C@@H](C)N(C(C)=O)C[C@H]1C`, 7.05%.
`CC1=CCC(C(C)(C)O[C@@H]2O[C@H](COC(=O)c3cc(O)c(O)c(O)c3)[C@@H](O)[C@H](O)[C@H]2O)CC1` (some centres not stated): the inhibition was 91.8% (active).
Then `O=C(C[C@H]1C[C@H]2c3cc(NC(=O)Nc4ccccc4)ccc3O[C@H]2[C@H](CO)O1)NC1CCCC1`, with 2.44%; and `O=C(CCCCCC(=O)Nc1ccccc1O)N/N=C/c1ccc(I)cc1`, with 14.9%; and `CO[C@@H]1CN(C)C(=O)c2cc(NC(=O)c3ccc(F)cc3)ccc2OC[C@H](C)NC[C@@H]1C`, with 8.13%.
As for `CNC[C@@H]1Oc2cc(C#CC3(O)CCCC3)ccc2S(=O)(=O)N([C@@H](C)CO)C[C@H]1C`, the inhibition was -0.413%.
As for `O=C(N[C@H]1CC[C@@H](CCNC(=O)C2CCC2)O[C@@H]1CO)c1ccncc1`, the inhibition was -3.82%.
Take `COc1cccc(NC(=O)N[C@H]2C=C[C@@H](CC(=O)Nc3ccc(-c4ccccc4)cc3)O[C@@H]2CO)c1`: the inhibition was -1.25%.
On to `O=C(Nc1ccccc1F)N[C@@H]1CC[C@H](CCNC(=O)C2CC2)O[C@@H]1CO`, for which the inhibition is -5.22%.
As to `CC(C)NC(=O)Nc1ccc2c(c1)CC(=O)N([C@H](C)CO)C[C@H](C)[C@@H](CN(C)C(=O)Nc1ccc(F)cc1)O2`, the inhibition is -14.2%.
With `C[C@@H](NC(=O)C[C@@H]1CC[C@H](NC(=O)Cc2ccccn2)[C@H](CO)O1)c1ccccc1`, the inhibition was 5.38%.
With `CCCNC(=O)Nc1ccc2c(c1)C(=O)N(C)C[C@H](OC)[C@H](C)CN(Cc1ccncc1)[C@H](C)CO2` the figure was -16.3%; with `O=C(C[C@@H]1CC[C@@H](NC(=O)C2CC2)[C@H](CO)O1)NCc1ccncc1`, 9.6%.
Consider `CN(C)CCCNC(=O)C[C@H]1C=C[C@@H](NC(=O)Cc2cccnc2)[C@H](CO)O1`, for which the inhibition is 13.4%.
Consider `Cc1ccc(S(=O)(=O)N[C@@H]2CC[C@H](CCn3cc(-c4cccc(F)c4)nn3)O[C@@H]2CO)cc1`, for which the inhibition is -11.1%.
Then `Cc1ccccc1S(=O)(=O)NCC[C@@H]1CC[C@@H](NS(=O)(=O)c2ccccc2C)[C@@H](CO)O1`, with 6.69%; and `COCC(=O)Nc1ccc2c(c1)C(=O)N(C)C[C@H](OC)[C@@H](C)CN(CC1CC1)[C@@H](C)CO2`, with 9.52%.
`CCCNC(=O)C[C@H]1C[C@@H]2c3cc(NC(=O)NC4CCCC4)ccc3O[C@@H]2[C@@H](CO)O1`: the inhibition is 5.85%.
For the compound `COc1ccccc1-c1cccc(-c2nc(C(=O)N3CCN(C)CC3)cc3c2[C@H](CCO)N([S@@](=O)C(C)(C)C)C3)c1`, the inhibition was 1.13%.
In the case of `C[C@H](CO)N1C[C@H](C)[C@@H](CN(C)C(=O)c2cccc(F)c2)Oc2cc(-c3cncnc3)ccc2S1(=O)=O`, the inhibition is 14.3% and -4.79%.
Regarding `O=C(C[C@@H]1C[C@@H]2c3cc(NC(=O)Nc4ccccc4F)ccc3O[C@@H]2[C@@H](CO)O1)NCCc1ccccc1`, the inhibition was -11.7%.
As to `C[C@@H](NC(=O)C[C@H]1C[C@@H]2c3cc(NC(=O)c4ccc5c(c4)OCO5)ccc3O[C@@H]2[C@@H](CO)O1)c1ccccc1`, the inhibition was -6.67%.
With `CC(C)C#Cc1ccc2c(c1)O[C@H](CN(C)CC1CCOCC1)[C@@H](C)CN([C@H](C)CO)S2(=O)=O` the figure was 0.383%; with `O=C(Nc1ccccc1F)N[C@@H]1C=C[C@H](CC(=O)N2CCCCC2)O[C@@H]1CO`, -6.07%; with `CC(C)NC(=O)N[C@@H]1C=C[C@@H](CC(=O)N2CCCCC2)O[C@@H]1CO`, 7.89%.
For the compound `CCCCc1nn(-c2ccccc2C(F)(F)F)c(=O)n1Cc1ccc(-c2ccccc2S(=O)(=O)NC(=O)c2sccc2C)cc1`, the inhibition is 62% (active).
Then `O=C(N[C@@H]1CC[C@@H](CCNS(=O)(=O)Cc2ccccc2)O[C@@H]1CO)c1ccccc1F`, with -4.43%; and `C[C@@H]1CN([C@@H](C)CO)C(=O)c2c(c3ccccc3n2C)-c2ccccc2CO[C@H]1CN(C)C(=O)N[C@H](C)c1ccccc1`, with -0.352%; and `CN(C)C(=O)C[C@H]1C[C@@H]2c3cc(NC(=O)NC4CCCCC4)ccc3O[C@@H]2[C@@H](CO)O1`, with 9.52%.
